We go through 99 compounds from PubChem BioAssay AID612 (The Scripps Research Institute Molecular Screening Center, 2007).

In all, about 62,000 compounds went through this assay and about 420 (0.68%) were called active. The full list was thinned out, with actives kept by preference. A number with no mark means an inactive call.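 The calls were made as follows: active = inhibition above the mean of all tested compounds plus 3 SD (cut at about 43% in these data); inactive = the rest.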

Chain of 5-hydroxytryptamine receptor 1A (Homo sapiens) (P08908 whole entry, looked up): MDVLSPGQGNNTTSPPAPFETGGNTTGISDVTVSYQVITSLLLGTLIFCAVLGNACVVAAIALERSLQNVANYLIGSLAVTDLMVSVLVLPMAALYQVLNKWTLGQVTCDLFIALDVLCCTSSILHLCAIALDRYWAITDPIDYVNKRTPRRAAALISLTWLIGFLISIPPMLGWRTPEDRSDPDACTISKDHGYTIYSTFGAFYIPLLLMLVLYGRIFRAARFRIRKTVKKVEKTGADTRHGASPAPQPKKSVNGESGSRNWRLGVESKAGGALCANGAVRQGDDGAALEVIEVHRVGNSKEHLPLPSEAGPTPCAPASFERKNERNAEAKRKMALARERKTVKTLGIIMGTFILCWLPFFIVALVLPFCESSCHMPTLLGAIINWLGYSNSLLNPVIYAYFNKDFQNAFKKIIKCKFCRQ

The experiment has as its target 5-hydroxytryptamine receptor 1A (Homo sapiens) (UniProt P08908). Kind of experiment: blockade of serotonin HTR1A receptor – cell-based, CHO, Ga15 NFAT-bla reporter, primary screen (AID 612).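 Also: receptor stimulated by 5-CT agonist at 100 nM near EC80; beta-lactamase reporter measured by ratiometric fluorescence of a cleavable substrate.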 The following applies: CHO 5-HT1a Ga15 NFAT-bla reporter, antagonist mode; at 10 µM; active compounds read high.
For `Cc1ccc(S(=O)(=O)N2CCOCC2)cc1C(=O)NCc1ccc(F)cc1`, the inhibition was 3.3%.

Turning to `COCCOC(=O)C1=C(C)NC(=O)CC1c1cc2c(cc1Br)OCO2` (centres undefined), the inhibition was 3.2%.

For the compound `CCOC(=O)C1(Cc2ccc(O)cc2)NC(c2ccccc2F)C2C(=O)N(C)C(=O)C21` (centres undefined), the inhibition was 6.2%.

Take `Cc1ccc(-n2c(Cc3cccs3)nnc2SCC(=O)OC(C)C)cc1`: the inhibition is 8.6%.

As for `CN(CCC#N)c1ncnc2scc(-c3ccccc3)c12`, the inhibition was 11.5%.

`Cc1ccc(-c2noc(CCC(=O)Nc3ccccc3N3CCN(C)CC3)n2)cc1`: the inhibition was 5.2%.

In the case of `COC(=O)Cc1c(C)c2ccc(OCC(=O)NCc3ccc4c(c3)OCO4)cc2oc1=O`, the inhibition was 12.5%.

Take `COc1ccc(OC)c(C(=O)CSc2nnc(-c3cccs3)o2)c1`: the inhibition is -4.9%.

As to `O=C(CCCn1c(SCC(=O)c2ccc(F)cc2)nc2ccccc2c1=O)NCc1ccco1`, the inhibition was 7.8%.

With `CCOCCCN1C(=O)CN(C2CCCCC2)C(=O)C1c1ccc(OCC)c(OC)c1` (centres undefined), the inhibition was 4.5%.

With `CCOc1cc(CN2CCN(C(=O)CC(C)C)CC2)ccc1OC`, the inhibition was -2.9%.

For `CC(=O)c1ccc(Oc2cc(C)nc(-n3nc(C)cc3C)n2)cc1`, the inhibition is 45.2% (active).

For the compound `COc1ccccc1N1CCN(Cc2nnnn2CCc2ccccc2)CC1`, the inhibition is 5.1%.

For `Cc1ccc(N2C(=O)c3ccccc3C2(O)c2ncc[nH]2)cc1` (centres undefined), the inhibition was 3.5%.

On to `COC(=O)c1ccc(CSc2nncn2C)cc1`, for which the inhibition is -0.1%.

For `CN1CCN(S(=O)(=O)c2ccc(NC(=O)C3CCCO3)cc2)CC1` (centres undefined), the inhibition is -0.1%.

Turning to `O=C(CSc1nnc(-c2cnccn2)n1Cc1ccco1)c1ccc(Cl)c(Cl)c1`, the inhibition is 9.1%.

Take `Cn1c(C(=O)NCCCN2CCN(c3cccc(Cl)c3)CC2)cc2c(=O)n(C)c3ccccc3c21`: the inhibition was 47.4% (active).

Consider `Cc1ccc(C(c2nnnn2C(C)(C)C)N2CCc3ccccc3C2)cc1` (centres undefined), for which the inhibition was -4.5%.

As for `CCCC(=O)NC(C)C(c1cccs1)N1CCN(c2ccccc2)CC1` (centres undefined), the inhibition is 16.9%.

Consider `C/C(=C\C(=O)c1ccc(Br)cc1)N1CCCCC1`, for which the inhibition is 0.5%.

With `CCOc1ccc(Cn2nnc(C(=O)NCc3ccccc3)c2N)cc1`, the inhibition is 10.3%.

On to `CCOc1ccccc1C1NC(=O)NC(C)=C1C(=O)OCc1ccco1` (centres undefined), for which the inhibition was -4.6%.

For `COCCOC(=O)C1=C(C)N=c2s/c(=C\c3cccs3)c(=O)n2C1c1cccs1` (centres undefined), the inhibition was 6.2%.

As to `CCC(C)NC(=O)N[C@@H](CCSC)C(=O)O` (some centres undefined), the inhibition was -11.6%.

Consider `CC(C)Cc1cc(C(=O)Nc2cc(Br)ccc2O)no1`, for which the inhibition is 17.4%.

Regarding `O=C(CSc1nnc2ccccn12)c1ccccc1`, the inhibition is 3.3%.

For the compound `CCSC1(SCC)N=C(N)C2(C#N)C(c3ccccc3)NC(C)=CC12C#N` (centres undefined), the inhibition was 1.4%.

On to `CN1CCN(CC(=O)C23CC4CC(CC(C4)C2)C3)CC1`, for which the inhibition is 4.4%.

Take `Nc1nonc1-c1nc2ccccc2n1Cc1ccc(F)cc1`: the inhibition was 48% (active).

For `Cc1c(C(=O)NCCN2CCOCC2)sc2nc(-c3ccc(F)cc3)cn12`, the inhibition was -8%.

`CCN1CCN(c2c(Cl)cccc2NC(=O)c2ccc(Br)o2)CC1`: the inhibition was 63.5% (active).

Regarding `O=C1c2cccnc2C(=O)N1Cc1cccs1`, the inhibition was -0.8%.

Turning to `CCOc1ccc(-c2cn(S(=O)(=O)c3cccc4nsnc34)nc2N)cc1`, the inhibition was 11.8%.

Regarding `CC(C)c1ccc(-c2nn[nH]n2)cc1`, the inhibition is -0.6%.

For `CCOC(=O)C1CCN(Cc2coc3ccc(Cl)cc3c2=O)CC1`, the inhibition was 5%.

As to `O=C(c1cc(-c2cccc(O)c2)on1)N1CCc2ccccc2C1`, the inhibition was -4.3%.

As to `CC(=NC1CCN(Cc2ccccc2)CC1)c1c(O)[nH]c(=O)[nH]c1=O`, the inhibition was -6.7%.

In the case of `O=C(NCc1ccc2c(c1)OCO2)C1CCCN(S(=O)(=O)c2cccs2)C1` (centres undefined), the inhibition was -2.9%.

Turning to `COc1ccccc1-n1cnc2cc(C(=O)NCC3CCCO3)ccc21` (centres undefined), the inhibition was 10.8%.

For the compound `COc1ccc(-c2ccc(Nc3ccc(S(=O)(=O)N4CCCC4)cc3)nn2)cc1OC`, the inhibition is -0.9%.

In the case of `COc1ccc(S(=O)(=O)N2CCOCC2)cc1C(=O)Nc1nc2ccccc2s1`, the inhibition is -17.7%.

With `COc1ccc(C(C(O)C(=O)c2c[nH]c3ccccc23)N2CCN(c3ccccc3)CC2)cc1` (centres undefined), the inhibition was 43.9% (active).

As for `CCn1c(SCC(=O)Nc2nccs2)nnc1-c1ccncc1`, the inhibition is -5%.

Take `Cc1cc2c(=O)n(C)c(SCC(=O)c3cc4ccccc4o3)nc2s1`: the inhibition was -6.7%.

Consider `Cc1ccc(-n2nc3c(c2NC(=O)c2ccc4c(c2)OCO4)CSC3)c(C)c1`, for which the inhibition was 9%.

For the compound `CCN1CCN(Cc2nc3c(c(=O)n(C)c(=O)n3C)n2CC(=O)c2ccccc2)CC1`, the inhibition was 4.5%.

Regarding `CN(CCCNC(=O)CN1C(=O)CC(C)(C)S(=O)(=O)c2ccccc21)C1CCCCC1`, the inhibition was -7.9%.

For the compound `Cc1ccc(N2C(=O)CC(NCc3ccc4c(c3)OCO4)C2=O)cc1Cl` (centres undefined), the inhibition is -4.3%.

With `COCCn1nnnc1C(c1cc2ccc(OC)cc2[nH]c1=O)N1CCc2ccccc2C1` (centres undefined), the inhibition is 1.8%.

As for `CCOc1cc(C(=O)N2CCc3cc(OC)c(OC)cc3C2)ccc1OC(F)F`, the inhibition was 60.5% (active).

For the compound `CC(C)NS(=O)(=O)c1ccc(CCC(=O)N2CCOCC2)cc1`, the inhibition was -10.5%.

For `CCOC(=O)CSc1nc2c(c(=O)n(C)c(=O)n2C)n1Cc1ccccc1F`, the inhibition was -3.1%.

As for `O=C(Nc1nsc(-c2ccccc2)n1)c1ccncc1`, the inhibition was -6.7%.

Take `O=C(O)CC(Cn1cnnn1)c1ccccc1` (centres undefined): the inhibition is 0.4%.

As for `COc1cc2c(cc1OC)C(c1ccc(C)o1)CC(=O)N2` (centres undefined), the inhibition is 30.2%.

Consider `COc1cccc(NC(=O)Nc2nnc(N3CCCCC3C)s2)c1` (centres undefined), for which the inhibition is 35.8%.

For `COc1ccccc1-n1cnc2cc(NS(=O)(=O)c3ccccc3)ccc21`, the inhibition is 26.7%.

Consider `O=C(CN1CCOCC1)Nc1c2c(nc3c1CCC3)CCC2`, for which the inhibition is 2.1%.

`CC(=O)c1sc2nc(SCC(=O)N3CCCCC3)[nH]c(=O)c2c1C`: the inhibition is -6.6%.

As for `COc1cc(OC)c(NC(=O)c2ccc(Br)o2)cc1Cl`, the inhibition was 5.1%.

On to `O=c1cc(CSc2ccc(Cl)cc2)nc(N2CCOCC2)[nH]1`, for which the inhibition is -13.7%.

On to `Cc1cc(C(=O)OCC(=O)c2c(N)n(C)c(=O)n(C)c2=O)c(C)o1`, for which the inhibition was -7.9%.

As for `COc1ncnc2sc3c(c12)CCCC3`, the inhibition was 10.5%.

In the case of `Cc1ccc(Oc2ccc(N)cc2)cc1`, the inhibition was 11.4%.

As to `COc1ccc(CNC(=O)C2CCN(S(=O)(=O)N3CCOCC3)CC2)cc1`, the inhibition was 5.7%.

In the case of `O=C(NC1=NCCS1)c1ccc(Cl)s1`, the inhibition is 10.2%.

`COc1ccc(O)c(C=Nc2cc(C)on2)c1`: the inhibition was 4.6%.

For `CCOC(=O)Cn1c2c(c(-c3ccccc3OC)cc1=O)CCCC2`, the inhibition is 17.8%.

With `Nc1ccc(-c2nnc(-c3ccc(-c4ccccc4)cc3)o2)cc1`, the inhibition is 62.6% (active).

In the case of `COc1ccc(-c2nnco2)cc1OC`, the inhibition is 2%.

On to `CCn1c2c(c3ccc(OC)cc31)CCCC2=O`, for which the inhibition was -8.1%.

`Cn1nc(-c2ccc(N3CCOCC3)c(NC(=O)c3ccccc3)c2)c2ccccc2c1=O`: the inhibition was 26.6%.

With `Cc1noc(C)c1S(=O)(=O)NCCc1ccc(S(N)(=O)=O)cc1`, the inhibition was -7.6%.

Turning to `CCN(Cc1ccccc1)C(=O)CSc1nc(C)cc2c1C(=O)OC2`, the inhibition was -9%.

Take `O=C(CN1CCOCC1)Nc1c(-c2ccccc2)c2cc(Br)ccc2[nH]c1=O`: the inhibition was -10.8%.

With `CCOc1ccc2[nH]c(=O)c(C(c3nnnn3CCOC)N3CCOCC3)cc2c1` (centres undefined), the inhibition was -1.9%.

With `COCCNC(=O)Cn1cc2c(n1)CCCCC2`, the inhibition is -1.6%.

Take `CCCCNC(=O)c1ccccc1NC(=O)c1ccccc1N(C)S(C)(=O)=O`: the inhibition is -13.1%.

For the compound `CC(C)COC(=O)c1ccc(NC(=O)C2C3C=CC(C3)C2C(=O)O)cc1` (centres undefined), the inhibition was 4.8%.

For `CC12CN(Cc3ccccc3)CC(C)(CN(Cc3ccccc3)C1)C2=NO`, the inhibition was 50.1% (active).

As for `CCCCn1c(SCC(=O)N2CCC(C(=O)OCC)CC2)nc2cc(S(N)(=O)=O)ccc21`, the inhibition is 5.5%.

In the case of `O=C(CCc1ccccc1)Nc1cccc(-c2nnc(-c3ccco3)o2)c1`, the inhibition was 10%.

As to `COc1ccc(NC(=O)c2cccc(NC(=O)c3ccco3)c2)c(OC)c1`, the inhibition is 5.2%.

With `CCOC(=O)N1CCC(Nc2c(NCCN3CCN(c4cccc(Cl)c4)CC3)c(=O)c2=O)CC1`, the inhibition is 1.9%.

Take `c1csc(-c2cn3c(n2)SCC3)c1`: the inhibition was 5.5%.

`COc1ccccc1NC(=O)CSc1nc2sc(C)c(C)c2c(=O)n1Cc1ccco1`: the inhibition was 19.2%.

For `CCOC(=O)CSc1nnc(CNC(=O)c2ccco2)n1-c1ccc(F)cc1`, the inhibition was 5.9%.

Regarding `O=C(Nc1nnc(-c2ccc(Cl)cc2)o1)c1ccccc1Br`, the inhibition is 8.9%.

For the compound `C/C(CC(O)(/C=N/O)c1ccccc1)=N\O` (centres undefined), the inhibition is 7.7%.

For the compound `COc1ccc(C(=O)N2CCC(C(=O)Nc3cccc(C)c3)CC2)cc1OC`, the inhibition was -2.1%.

Consider `O=C(NCCN1CCOCC1)c1ccc2c(c1)ncn2C1CCCC1`, for which the inhibition is -8%.

Consider `COc1ccc(CCN(C)CCN2C(=O)c3ccccc3C2=O)cc1OC`, for which the inhibition was -14.2%.

For the compound `CN=C1SC(C(=O)O)CC(=O)N1C` (centres undefined), the inhibition is 3.6%.

For the compound `CC1=C(C(=O)OC2CCCCC2)C(c2cccnc2)n2ncnc2N1` (centres undefined), the inhibition was -5%.

In the case of `COC(=O)c1ccc(/C=N\n2c(C)nnc2C)cc1`, the inhibition is 0.3%.

For the compound `CSCC[C@H](NC(=O)NCc1cccs1)C(=O)O`, the inhibition was 4.7%.

Turning to `COc1ccc(N2C(=O)C3CCCN3C2c2cccs2)cc1` (centres undefined), the inhibition is 19.9%.

As to `Cc1nc(C)c2c(c1C(F)(F)F)-c1ccccc1C2(F)F`, the inhibition is -9.3%.

Usually inhibition stands for the drop in the measured response relative to a control, in per cent.
